Structures are written as SMILES. Records with an inconclusive call do not appear. Calls of active or inactive are those of the source. Calls follow the shape of the dose curve; as a rule, active = well fitted cell-killing curve with a large enough effect; inconclusive = small, poorly fitted or top-dose-only effect; inactive = flat fitted curve, though single readings scatter.

One test in a line: Cell Viability - LYMP2-014 (AID 983). Also: nearly all actives have a fitted effect of over 50% in size. The following applies: LYMP2-014 lymphoblastoid cells, viability qHTS; series mostly up to 92.2 µM. The procedure, abridged:
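Quantitative HTS in lymphoblastoid cells: 24 hr compound exposure, then CellTiter-Glo ATP luminescence. Positive control was tetraoctylammonium bromide, 6.4pM to 92 uM.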
(qHTS replaces the single test concentration by a dilution series.)
As for `CCCC(CCC)C(=O)O`, the molecule was called inactive.
Regarding `NC(=O)c1cnccn1`, the result was inactive.
Turning to `CC(=O)Oc1ccccc1C(=O)O`, the molecule was classed as inactive.
As for `NS(=O)(=O)c1cc2c(cc1Cl)NC=NS2(=O)=O`, the molecule was called inactive.
In the case of `NC(N)=NC(=O)c1nc(Cl)c(N)nc1N`, the result was inactive.
With `O=c1[nH]cnc2[nH]ncc12`, the call was inactive.
The same measure, in the same setting: as for `Cn1cnc([N+](=O)[O-])c1Sc1ncnc2nc[nH]c12`, the entry is “inactive”.

The next test in a line: Cell Viability - LYMP2-016 (AID 984).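 Also: cells exposed to compound for 24 hours at 37 °C; nearly all actives have a fitted effect of over 55% in size.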 The following applies: LYMP2-016 lymphoblastoid cell viability, qHTS; series mostly up to 92.2 µM. The procedure, abridged: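 Human lymphoblastoid LYMP2-016 cells, 2500 per well, treated with compounds for 24 h at 37 C. Viability read as intracellular ATP by CellTiter-Glo luminescence after 30 min at room temperature; AC50 from Hill fits of concentration-response.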
Turning to `CCCC(CCC)C(=O)O`, the result was inactive.
For `NC(=O)c1cnccn1`, the outcome was inactive.
Regarding `CC(=O)Oc1ccccc1C(=O)O`, the result was inactive.
`NS(=O)(=O)c1cc2c(cc1Cl)NC=NS2(=O)=O`: the call was inactive.
The same measure, in the same setting: in the case of `NC(N)=NC(=O)c1nc(Cl)c(N)nc1N` it was “inactive”; in that of `O=c1[nH]cnc2[nH]ncc12`, “inactive”.

Another test can be described thus: Cell Viability - LYMP2-018 (AID 985).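 Also: compound exposure lasted 24 hr at 37 °C; nearly all actives have a fitted effect of over 50% in size.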 The following applies: LYMP2-018 lymphoblastoid cells, viability (qHTS); series mostly up to 92.2 µM. The procedure, abridged:
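In this qHTS viability assay, cells are treated for 24 hr and cellular ATP is quantified by luciferase-based luminescence, with tetraoctylammonium bromide as positive control.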
As to `CCCC(CCC)C(=O)O`, the molecule was classed as inactive.
On to `NC(=O)c1cnccn1`, for which the result was inactive.
Turning to `CC(=O)Oc1ccccc1C(=O)O`, the molecule was called inactive.
On to `NS(=O)(=O)c1cc2c(cc1Cl)NC=NS2(=O)=O`, for which the molecule was classed as inactive.
Still for that read-out and setting: in the case of `NC(N)=NC(=O)c1nc(Cl)c(N)nc1N` it was “inactive”; in that of `O=c1[nH]cnc2[nH]ncc12`, “inactive”.

(Values after PubChem BioAssay (NCATS).)
